Assay results: PubChem BioAssay (NCATS)
Inconclusive results are not listed. Calls of active or inactive are those of the source. Unless noted, the call rests on the fitted dose curve; in most records, active means well fitted curve in the direction sought with a large enough effect; inconclusive means small, poorly fitted or top-dose-only effect, or another doubt; inactive means no such curve, though single readings can be large; an effect the other way counts as inactive or inconclusive.

Assays:
[1] = target: ATP-dependent 6-phosphofructokinase (Trypanosoma brucei brucei) (UniProt O15648); assay: qHTS Assay to Find Inhibitors of T. brucei phosphofructokinase: hit validation (AID 492961);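 further: luminescence reports ADP formed as PFK phosphorylates fructose-6-phosphate with ATP; on the % scale 0 is the no-effect control and ±100 the full control effect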
How it was run: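 PFK 1.25 nM, F6P 0.5 mM, ATP 0.1 mM, MgCl2 5 mM, 0.1 M TEA pH 8.0, Tween20 0.01%, BSA 0.1%; 45 min RT. ADP-Glo two-step detection, luminescence. qHTS titration; curve fitting with curve-class categorization.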

[2] = target: Ubiquitin carboxyl-terminal hydrolase 1 (Homo sapiens) (UniProt O94782); assay: Inhibitors of USP1/UAF1: Pilot qHTS (AID 504865);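 further: rhodamine fluorescence freed from ubiquitin-rhodamine substrate followed over time; top concentration of the series differs between compounds; on the % scale 0 is the no-effect control and ±100 the full control effect; nearly all actives have a fitted effect of over 35% in size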
How it was run: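 In 50mM HEPES pH 7.8 containing 0.5mM EDTA, 1mM TCEP, 0.1 mg/ml BSA and 0.01% Tween-20, 1nM USP1/UAF1 is exposed to compound for 15 min, then Ub-Rho (150nM final) is added and fluorescence is read over time.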

[3] = target: Luciferin 4-monooxygenase (Photinus pyralis) (UniProt P08659); assay: Biochemical firefly luciferase enzyme assay for NPC (AID 624030);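 further: purified P. pyralis luciferase at 10 nM with luciferin and ATP substrate; 0% = DMSO and -100% = full luciferase inhibition by PTC124 control; nearly all actives have a fitted effect of over 70% in size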
How it was run: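 Counter-screen for direct inhibition of the luciferase enzyme by approved-drug library compounds, run at 10 nM enzyme in 50 mM Tris acetate (final). Luminescence was read within 5 min of enzyme-buffer addition and normalized to PTC124 versus DMSO (0%).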

[4] = S16 Schwann cell viability assay (CellTiter-Glo assay) (AID 624031);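 further: cellular ATP luminescence as a viability measure; plate controls were DMSO-treated cells for no effect and cell-free wells for full effect; nearly all actives have a fitted effect of over 70% in size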
How it was run: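 Luminescent ATP read-out (CellTiter-Glo) after 24 h compound exposure of native S16 rat Schwann cells at 37 °C. Signals were normalized between cell-free wells and DMSO-treated cells, set as 0% activity.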

[5] = S16 Schwann cell PMP22 intronic element beta-lactamase assay (AID 624044; calls by dose curve;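 further: 0% = DMSO and -100% = potassium clavulanate positive control; nearly all actives have a fitted effect of over 15% in size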)
How it was run: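 Rat S16 Schwann cells with beta-Lac driven by a PMP22 intronic element, compound-treated 24 h at 37 °C. LiveBLAzer FRET B/G read: 460 nm normalized to potassium clavulanate vs DMSO; 535 nm FRET as viability; concentration-effect curves classified.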

[6] = tested on: Zika virus NS2B-NS3 protease; assay: Primary screen GU AMC qHTS for Zika virus inhibitors (AID 1347154);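 further: 0% = no-inhibitor control and -100% = no-enzyme control; nearly all actives have a fitted effect of over 70% in size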
How it was run: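 Unlinked Zika NS2B hydrophilic domain/NS3 protease domain noncovalent complex (25 nM final) in 10 mM Tris-HCl pH 8.0, 0.01% Tween 20, with AMC peptide substrate. Fluorescence (ex 340, em 450 nm) change over 15 min, room temperature; percent inhibition fitted to 4-parameter Hill equation.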

[7] = Primary qHTS for small molecule stabilizers of the endoplasmic reticulum resident proteome: Secreted ER Calcium Modulated Protein (SERCaMP) assay (AID 1508630); further: on the % scale 0 is the no-effect control and ±100 the full control effect
How it was run: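 GLuc-SERCaMP-expressing SH-SY5Y cells, pretreated 16 h with compound, are challenged with thapsigargin to empty ER calcium stores; after 4 h, coelenterazine is added directly to the medium and luminescence is imaged.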

[8] = qHTS profiling for inhibitors of Plasmodium falciparum proliferation (AID 504749);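 further: 0% = DMSO vehicle and full inhibition = artemisinin control; nearly all actives have a fitted effect of over 60% in size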; conditions: P. falciparum in erythrocytes, SYBR Green DNA, 72 h, at 28.7 µM (top of the series)
How it was run: (§1)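 P. falciparum-infected erythrocytes (0.3% parasitemia, 2.5% hematocrit final) were exposed to compounds for 72 h at 37 C in 5% CO2, then lysed with SYBR Green buffer overnight at room temperature; parasite DNA fluorescence was normalized to artemisinin and DMSO controls.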

3D7 = assay: as above; conditions: P. falciparum in erythrocytes, SYBR Green DNA, 72 h; series mostly up to 28.7 µM
How it was run: as §1

7G8 = assay: as above; conditions: P. falciparum in erythrocytes, SYBR Green DNA, 72 h; series mostly up to 28.7 µM
How it was run: as §1

AA1029 = assay: as above; conditions: P. falciparum in erythrocytes, SYBR Green DNA, 72 h; series mostly up to 28.7 µM
How it was run: as §1

AS120 = assay: as above; conditions: P. falciparum in erythrocytes, SYBR Green DNA, 72 h; series mostly up to 28.7 µM
How it was run: as §1

ATS189 = assay: as above; conditions: P. falciparum in erythrocytes, SYBR Green DNA, 72 h; series mostly up to 28.7 µM
How it was run: as §1

ATS95 = assay: as above; conditions: P. falciparum in erythrocytes, SYBR Green DNA, 72 h; series mostly up to 28.7 µM
How it was run: as §1

C2A = assay: as above; conditions: P. falciparum in erythrocytes, SYBR Green DNA, 72 h; series mostly up to 28.7 µM
How it was run: as §1

CP185 = assay: as above; conditions: P. falciparum in erythrocytes, SYBR Green DNA, 72 h; series mostly up to 28.7 µM
How it was run: as §1

CP191 = assay: as above; conditions: P. falciparum in erythrocytes, SYBR Green DNA, 72 h; series mostly up to 28.7 µM
How it was run: as §1

CP194 = assay: as above; conditions: P. falciparum in erythrocytes, SYBR Green DNA, 72 h; series mostly up to 28.7 µM
How it was run: as §1

CP201 = assay: as above; conditions: P. falciparum in erythrocytes, SYBR Green DNA, 72 h; series mostly up to 28.7 µM
How it was run: as §1

CP203 = assay: as above; conditions: P. falciparum in erythrocytes, SYBR Green DNA, 72 h; series mostly up to 28.7 µM
How it was run: as §1

CP211 = assay: as above; conditions: P. falciparum in erythrocytes, SYBR Green DNA, 72 h; series mostly up to 28.7 µM
How it was run: as §1

CP215 = assay: as above; conditions: P. falciparum in erythrocytes, SYBR Green DNA, 72 h; series mostly up to 28.7 µM
How it was run: as §1

CP217 = assay: as above; conditions: P. falciparum in erythrocytes, SYBR Green DNA, 72 h; series mostly up to 28.7 µM
How it was run: as §1

CP237 = assay: as above; conditions: P. falciparum in erythrocytes, SYBR Green DNA, 72 h; series mostly up to 28.7 µM
How it was run: as §1

CP238 = assay: as above; conditions: P. falciparum in erythrocytes, SYBR Green DNA, 72 h; series mostly up to 28.7 µM
How it was run: as §1

CP247 = assay: as above; conditions: P. falciparum in erythrocytes, SYBR Green DNA, 72 h; series mostly up to 28.7 µM
How it was run: as §1

CP250 = assay: as above; conditions: P. falciparum in erythrocytes, SYBR Green DNA, 72 h; series mostly up to 28.7 µM
How it was run: as §1

CP252 = assay: as above; conditions: P. falciparum in erythrocytes, SYBR Green DNA, 72 h; series mostly up to 28.7 µM
How it was run: as §1

CP256 = assay: as above; conditions: P. falciparum in erythrocytes, SYBR Green DNA, 72 h; series mostly up to 28.7 µM
How it was run: as §1

CP260 = assay: as above; conditions: P. falciparum in erythrocytes, SYBR Green DNA, 72 h; series mostly up to 28.7 µM
How it was run: as §1

CP262 = assay: as above; conditions: P. falciparum in erythrocytes, SYBR Green DNA, 72 h; series mostly up to 28.7 µM
How it was run: as §1

ATP-dependent 6-phosphofructokinase (Trypanosoma brucei brucei), sequence (O15648 whole entry, looked up): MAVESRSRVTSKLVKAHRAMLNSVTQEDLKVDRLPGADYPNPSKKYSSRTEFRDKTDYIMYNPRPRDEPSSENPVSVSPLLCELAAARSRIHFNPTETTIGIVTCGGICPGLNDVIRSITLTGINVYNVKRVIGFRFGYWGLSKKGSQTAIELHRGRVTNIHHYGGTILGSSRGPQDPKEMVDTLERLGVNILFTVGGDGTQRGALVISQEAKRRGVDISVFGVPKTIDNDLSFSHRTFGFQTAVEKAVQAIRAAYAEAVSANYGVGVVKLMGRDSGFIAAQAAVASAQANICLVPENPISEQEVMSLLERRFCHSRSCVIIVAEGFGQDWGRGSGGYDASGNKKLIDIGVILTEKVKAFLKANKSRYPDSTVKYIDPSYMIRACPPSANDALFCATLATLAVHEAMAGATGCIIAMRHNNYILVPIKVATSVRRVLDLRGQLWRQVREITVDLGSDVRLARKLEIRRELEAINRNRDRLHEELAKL
Luciferin 4-monooxygenase (Photinus pyralis), sequence (P08659 whole entry, looked up): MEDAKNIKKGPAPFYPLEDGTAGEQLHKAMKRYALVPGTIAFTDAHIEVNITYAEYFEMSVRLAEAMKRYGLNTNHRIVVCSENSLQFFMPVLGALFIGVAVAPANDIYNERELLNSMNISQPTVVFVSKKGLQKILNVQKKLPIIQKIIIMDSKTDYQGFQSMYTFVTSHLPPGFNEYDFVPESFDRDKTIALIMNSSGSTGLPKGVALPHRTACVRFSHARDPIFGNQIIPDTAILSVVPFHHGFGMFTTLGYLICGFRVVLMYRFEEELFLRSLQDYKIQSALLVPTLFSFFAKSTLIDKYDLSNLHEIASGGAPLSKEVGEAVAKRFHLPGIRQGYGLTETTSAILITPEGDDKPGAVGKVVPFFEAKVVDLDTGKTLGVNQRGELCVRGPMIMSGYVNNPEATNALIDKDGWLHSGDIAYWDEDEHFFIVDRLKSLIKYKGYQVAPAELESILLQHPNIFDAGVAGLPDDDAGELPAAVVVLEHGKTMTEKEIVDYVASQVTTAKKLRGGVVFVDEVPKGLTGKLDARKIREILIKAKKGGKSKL
Ubiquitin carboxyl-terminal hydrolase 1 (Homo sapiens), sequence (O94782 whole entry, looked up): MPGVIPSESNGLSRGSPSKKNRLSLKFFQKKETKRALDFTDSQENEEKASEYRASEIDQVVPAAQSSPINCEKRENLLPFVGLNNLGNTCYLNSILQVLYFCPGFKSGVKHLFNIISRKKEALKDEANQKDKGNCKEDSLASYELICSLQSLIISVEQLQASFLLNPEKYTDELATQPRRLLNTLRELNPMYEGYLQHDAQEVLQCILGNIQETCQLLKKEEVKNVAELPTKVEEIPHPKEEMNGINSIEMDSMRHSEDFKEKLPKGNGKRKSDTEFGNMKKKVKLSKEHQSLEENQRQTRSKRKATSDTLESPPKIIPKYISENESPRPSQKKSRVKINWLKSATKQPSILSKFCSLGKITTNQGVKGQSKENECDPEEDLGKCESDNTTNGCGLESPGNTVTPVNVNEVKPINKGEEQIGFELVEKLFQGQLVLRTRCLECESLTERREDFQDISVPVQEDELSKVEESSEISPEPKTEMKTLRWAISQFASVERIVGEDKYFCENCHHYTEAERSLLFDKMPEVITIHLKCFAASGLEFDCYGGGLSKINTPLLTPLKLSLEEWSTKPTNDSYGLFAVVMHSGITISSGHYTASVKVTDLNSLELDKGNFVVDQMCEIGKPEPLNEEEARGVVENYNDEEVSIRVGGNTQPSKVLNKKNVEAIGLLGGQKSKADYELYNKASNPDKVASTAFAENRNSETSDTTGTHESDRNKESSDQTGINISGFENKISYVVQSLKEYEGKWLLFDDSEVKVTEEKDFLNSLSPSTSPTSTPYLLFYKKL

C/C=C1\C2C=C(C)CC1(N)c1ccc(=O)[nH]c1C2 (configuration not stated)
inactive: outcome [1] | Potency [2] | Potency [3] | outcome [4] | Potency [5] | Potency [6] | Potency [7] | activity, negative = inhibition ([8]; parasite line A) -3.71% | activity, negative = inhibition ([8]; parasite line B) 0.727% | Potency (3D7) | Potency (7G8) | Potency (AA1029) | Potency (AS120) | Potency (ATS189) | Potency (ATS95) | Potency (C2A) | Potency (CP185) | Potency (CP191) | Potency (CP194) | Potency (CP201) | Potency (CP203) | Potency (CP211) | Potency (CP215) | Potency (CP217) | Potency (CP237) | Potency (CP238) | Potency (CP247) | Potency (CP250) | Potency (CP252) | Potency (CP256) | Potency (CP260) | Potency (CP262)
